From PubChem BioAssay AID784 (The Scripps Research Institute Molecular Screening Center, 2007)
Hit rate of the full screen: of about 30,000 compounds, about 130 (0.43%) were called active. This is one part of a sample in which actives are shown more often than they occur. A number with no mark means an inactive call. Cut-off read from the data, not from the text of the source: active = activation above about 65%; inactive = the rest.

What follows are compounds tested against Lysosomal acid glucosylceramidase (Homo sapiens) (UniProt P04062) (assay: raising glucocerebrosidase activity, Gaucher cells – primary screen (AID 784;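 note: 0% = vehicle wells and 100% = positive control wells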)). Details: L444P Gaucher fibroblasts, 4-MU-glucoside fluorescence, 3 days; at 10 µM; stronger effect = higher value.
Sequence of Lysosomal acid glucosylceramidase (Homo sapiens) (P04062 whole entry L483P): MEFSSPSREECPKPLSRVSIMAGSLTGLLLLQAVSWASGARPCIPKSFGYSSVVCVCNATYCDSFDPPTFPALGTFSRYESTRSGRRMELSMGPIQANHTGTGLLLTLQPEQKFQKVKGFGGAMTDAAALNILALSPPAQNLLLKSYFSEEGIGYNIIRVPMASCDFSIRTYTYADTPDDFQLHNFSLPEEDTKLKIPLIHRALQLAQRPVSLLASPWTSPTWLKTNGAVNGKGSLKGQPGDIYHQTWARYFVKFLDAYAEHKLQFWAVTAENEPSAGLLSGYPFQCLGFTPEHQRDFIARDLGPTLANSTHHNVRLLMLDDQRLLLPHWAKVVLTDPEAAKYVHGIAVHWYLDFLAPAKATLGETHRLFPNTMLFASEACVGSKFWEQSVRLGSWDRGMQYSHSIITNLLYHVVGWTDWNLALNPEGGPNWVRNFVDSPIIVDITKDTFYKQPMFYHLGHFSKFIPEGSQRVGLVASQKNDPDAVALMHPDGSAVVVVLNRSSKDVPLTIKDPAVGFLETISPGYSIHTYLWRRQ
`COc1ccc(Cn2c(=O)sc3ccccc32)cc1OC` showed an activation of -6.04%. Work on `O=c1nc(N2CCOCC2)nc2n1CCO2` yielded an activation of 0.48%. `CC1CCCC(NC(=O)CSc2nccn2C)C1C` (stereo unspecified) gave an activation of -8.08%. For `Cn1c(=O)c2c(nc(CN3CCOCC3)n2Cc2ccccc2)n(C)c1=O`, the activation was -2.48%. In the case of `Nn1c(SCC(=O)NC(=O)NC2CCCC2)nnc1-c1ccccc1F`, the activation is reported as 2.97%. Compound `COC(=O)N1CN(C(=O)OC)CN(C(=O)OC)C1` has an activation of -8.85%. `CN(C(=O)CSc1nnnn1-c1ccccc1)C1CCCCC1` showed an activation of -16.5%. In the case of `COc1cc2c(cc1OC)C(c1ccncc1)CC(=O)N2` (stereo unspecified), the activation is reported as -30.8%. In the case of `COc1ccccc1N1CCN(C(=O)Cn2nnc(-c3cccs3)n2)CC1`, the activation is reported as -45%. Compound `Cc1cccc(OCc2nnc(SCn3nnc4ccccc4c3=O)o2)c1` has an activation of 4.49%. With `CCC(C)n1[nH]c(=O)cc1N` (stereo unspecified) the activation was 4.55%. `O=C(CN(CC1CCCO1)C(=O)CNS(=O)(=O)c1ccccc1)NCc1ccccc1` (stereo unspecified) showed an activation of -28.7%. With `CC(=O)N1CCC(C(=O)Nc2nc(-c3ccccc3)ns2)CC1` the activation was -7.15%. With `COc1ccc(-c2csc(N3CCN(Cc4ccc5c(c4)OCO5)CC3)n2)cc1` the activation was -17.4%. In the case of `CCCn1c(SCC(=O)Nc2cccc(C(=O)OCC)c2)nnc1-c1ccoc1C`, the activation is reported as -19.7%. For `Cc1nc2c(c(=O)n1Cc1ccco1)c1nc3ccccc3nc1n2Cc1ccccc1`, the activation was -11.7%. `COc1ccc(C(=O)Cn2nnc(-c3ccc(N4CCOCC4)cc3)n2)cc1OC` gave an activation of -17.5%. `CCOC(=O)C(C)Oc1cccc2c(=O)n(CC(=O)N3CCc4ccccc43)ccc12` (stereo unspecified) was tested, and the activation was 3.53%. Work on `Cn1cccc1C(=O)NC(=O)COC(=O)Cc1coc2ccc3ccccc3c12` yielded an activation of -54.5%. `OC(COc1ccccc1)Cn1cc(Br)cn1` (stereo unspecified) was tested, and the activation was -62.4%. Work on `CCN1C(=O)CS/C1=N\c1nccs1` yielded an activation of -12.6%. `CC(C)N(C(=O)Cn1c(SCC(=O)N2CCN(c3ccccc3)CC2)nc2ccccc21)C(C)C` gave an activation of -5.29%. Work on `CN1CCN(S(=O)(=O)c2ccc(NC(=O)c3ccco3)cc2)CC1` yielded an activation of -8.04%. Work on `CS(=O)(=O)N(CC(=O)N1CCN(Cc2ccc3c(c2)OCO3)CC1)c1ccc2c(c1)OCO2` yielded an activation of -6.7%. In the case of `CC(=O)OCc1cc2cc(C)ccc2[nH]c1=O`, the activation is reported as -12%. For `CC(=O)Cc1nsc(NC(=O)c2csc3c2CCCC3)n1`, the activation was -9.06%. For `COc1ccc(CCN=C2SCC(=O)N2C)cc1OC`, the activation was -11.5%. `O=C(COc1ncnc2ccccc12)NC(=O)NCc1ccccc1` showed an activation of -9.58%. `Cc1cc(NC(=O)COC(=O)c2ccc(F)c(S(=O)(=O)N3CCOCC3)c2)no1` showed an activation of -7.98%. `NC(CSC12CC3CC(CC(C3)C1)C2)C(=O)O` (stereo unspecified) showed an activation of -2.09%. Compound `CCCOc1cccc(C(=O)Nc2nnn(CCC)n2)c1` has an activation of -14.1%. In the case of `O=C(CN1C2CCC1CC(NC(=O)C1CC1)C2)NCc1ccccc1` (stereo unspecified), the activation is reported as -20%. Work on `CCOC(=O)c1ccccc1NC(=O)CC1Nc2ccccc2NC1=O` (stereo unspecified) yielded an activation of -13.8%. `Clc1cccc(Cl)c1Cn1nnc(-c2cccs2)n1` gave an activation of 10.2%. Work on `O=C(COC(=O)c1ccc(Oc2ccccc2)cc1)Nc1nnc(-c2ccccc2)o1` yielded an activation of -9.15%. For `Cc1cc(C)nc(SCc2nnc(SCC(=O)OC3CCCCC3)o2)n1`, the activation was -16%. With `CCN(CC)S(=O)(=O)c1ccc(NC(=O)CN(c2cccc(F)c2)S(C)(=O)=O)cc1` the activation was 83.1% (active). `CCOC(=O)C1(Cc2ccc(O)cc2)NC(c2ccccc2F)C2C(=O)N(C)C(=O)C21` (stereo unspecified) was tested, and the activation was 102% (active). Work on `COC(=O)c1cn(CC(=O)NCc2cccs2)c2ccccc12` yielded an activation of -8.81%. Compound `CCOCCCNS(=O)(=O)Cc1ccccc1` has an activation of 6.43%. In the case of `C=C(C)Cn1c(SCC(=O)NCc2ccco2)nc2sc3c(c2c1=O)CCC3`, the activation is reported as -21.3%. `CCCSC1=C(C#N)C(c2ccccc2C)C(C(=O)OC)C(=O)N1` (stereo unspecified) gave an activation of -16.4%. `CCOc1ccccc1-n1c(SCC(=O)N2CCCC2)nnc1-c1ccoc1C` gave an activation of 0.64%. With `Cc1c(NC(=O)Nc2ccccc2Cl)sc(=S)n1C` the activation was -15.8%. For `Cc1cc(OCCN2CCCC2)ccc1C(C)C`, the activation was -12.4%. Work on `CCCCc1nc2ccccc2c(=O)n1NC(=O)c1c(O)c2cccc3c2n(c1=O)CC3` yielded an activation of 3.98%. For `O=C(COc1ccc2c3c(c(=O)oc2c1)CCC3)NC1CCCCC1`, the activation was 9.84%. `COc1ccc(CNC2CCCCC2)cc1` showed an activation of -12%. `O=C1CN(C(=O)COC(=O)C2CC(=O)N(Cc3ccco3)C2)c2ccccc2N1` (stereo unspecified) showed an activation of 4.58%. With `CC1(C)CC(=O)C=C(NCCCN2CCCC2=O)C1` the activation was 48.7%. Work on `COc1ccc(CC(=O)Nc2ccc3c(c2)CCC3)cc1S(=O)(=O)N1CCOCC1` yielded an activation of 32.8%. `CC(=O)N1CCN(C(=O)c2cccc(S(=O)(=O)Nc3ccc(C)cc3)c2)CC1` gave an activation of 5.73%. `CNC(=O)C1CC(=O)N(Cc2ccc3c(c2)OCO3)C(=Nc2ccc(F)cc2)S1` (stereo unspecified) showed an activation of -16.6%. For `Cc1ccc(NC(=O)CN2CCC3(O)CCCCC3C2c2ccc3c(c2)OCO3)c(C)c1` (stereo unspecified), the activation was -20.4%. Work on `COc1ccccc1CNCc1cccs1` yielded an activation of -7.11%. With `O=C(CSc1nnc(-c2cccs2)n1-c1ccccc1)N1CCN(C(=O)c2ccco2)CC1` the activation was -13.7%. `Cc1nc2cc(-c3ccc(F)cc3)nn2c(N2CCOCC2)c1C` gave an activation of 4.6%. `Cn1nc(-c2ccc(N3CCOCC3)c(NC(=O)c3ccccc3)c2)c2ccccc2c1=O` was tested, and the activation was -54.8%. Compound `Cc1cc(C)cc(OCc2nnc(SCC(=O)Nc3ccccc3)o2)c1` has an activation of -21.4%. For `CCC1SC2=NCCN2C1(O)c1ccc(Cl)cc1` (stereo unspecified), the activation was -18.2%. Compound `O=C(COC(=O)c1ccc2c(c1)OCCO2)NCc1ccccc1` has an activation of 1.84%. Work on `CCCc1nnc(NC(=O)c2cc(OC)cc(OC)c2)s1` yielded an activation of -49.8%. Work on `CCOc1ccc(N2C(=O)CC(N(O)c3ccccc3)C2=O)cc1` (stereo unspecified) yielded an activation of 20.8%. With `Cn1c(=O)n(C)c(=O)n(CC(=O)N2CCCCC2)c1=O` the activation was -12.6%. `COc1ccc(CCn2nnnc2C(c2ccccc2)N2CCN(C)CC2)cc1OC` (stereo unspecified) was tested, and the activation was -1.68%. `CC(=NC1CCN(Cc2ccccc2)CC1)c1c(O)[nH]c(=O)[nH]c1=O` was tested, and the activation was -6.5%. In the case of `Cc1nnc(SCC(=O)N2CCc3ccccc32)n1-c1ccccc1`, the activation is reported as -18.6%. In the case of `Cc1ccc(S(=O)(=O)NCC(=O)OCC(=O)N2CCc3ccccc32)cc1`, the activation is reported as -6.72%. `COC(C)(C)[C@]12CC(O)(C(C)C)ON1[C@H]1CCCCC1N2O` (stereo partly specified) gave an activation of -2.77%. Work on `Cc1ccc(C(=O)CSc2nc3ccccc3c(=O)n2N)o1` yielded an activation of -3.06%. `CCc1c(C)sc(NC(=O)OC)c1C(=O)N1CCOCC1` showed an activation of -9.88%. Compound `Cc1ccc(OCc2nc(C#N)c(N3CCCC3)o2)cc1` has an activation of -34.7%. Compound `Cc1nn(-c2ccccc2)c(C)c1C(=O)OCC(=O)NC(=O)NC1CCCCC1` has an activation of 59.8%. Work on `COC(=O)c1sccc1NC(=O)c1csc2c1CCCC2` yielded an activation of -10.4%. In the case of `COc1ccc(-c2nnc(SC(C)C#N)o2)cc1` (stereo unspecified), the activation is reported as -2.02%. Work on `CC(c1ccccc1)n1c(NCCCn2ccnc2)nc2c1c(=O)[nH]c(=O)n2C` (stereo unspecified) yielded an activation of -10.3%. Compound `CCOC(=O)C1=C(C)NC(C)=C(C(=O)OCC)C1C1=COCCO1` has an activation of -5.96%. Compound `Cc1ccc(-c2noc(CCC(N)=O)n2)cc1` has an activation of 1.93%. For `Cc1ccc(S(=O)(=O)N(C)CC(=O)N2CCc3ccccc32)cc1`, the activation was 0.44%. `Cc1cc(C)c(S(=O)(=O)NCCCN2CCOCC2)cc1Br` showed an activation of 17.8%. With `NC(=NC(=O)c1ccccc1)C1=C(O)CCC1=O` the activation was 0%. For `O=C(CNCCO)NC12CC3CC(CC(C3)C1)C2`, the activation was 10%. In the case of `CCC(C)(C)NC(=O)C(c1cccn1C)N(Cc1ccc(C)cc1)C(=O)Cn1nnc2ccccc21` (stereo unspecified), the activation is reported as -4.98%. `CC(C)Cn1c(N)c(C(=O)NCc2cccs2)c2nc3ccccc3nc21` was tested, and the activation was 73.7% (active). Compound `CC(=O)c1ccc(-n2nnnc2SCC(=O)N2CCN(C(=O)c3ccco3)CC2)cc1` has an activation of -18.5%. `CCC12CN3CC(CC)(CN(C1)C31C(=O)N(C)c3ccc(C)cc31)C2=O` (stereo unspecified) showed an activation of -17.4%. `Cc1cccc2nc(CNc3ccc(F)cc3)cn12` showed an activation of -22.2%. With `CCCc1nnc(NC(=O)CN2C(=O)c3ccccc3S2(=O)=O)s1` the activation was -21.6%. With `CCOC(=O)C1CCCN(C(=O)c2cncc(Br)c2)C1` (stereo unspecified) the activation was -20.7%. For `O=CN1CCN(C2CC(=O)N(c3ccc4c(c3)OCO4)C2=O)CC1` (stereo unspecified), the activation was -20.8%. In the case of `CCC(=O)Nc1nc(OC)cc(OC)n1`, the activation is reported as -18.3%. Work on `CCC(C)Sc1nc2c(c(=O)[nH]c(=O)n2C)n1CC(O)COc1cccc2ccccc12` (stereo unspecified) yielded an activation of -21%. For `Cc1cccc(N2CC(C)Cn3c2nc2c3c(=O)n(CC(=O)OCc3ccccc3)c(=O)n2C)c1` (stereo unspecified), the activation was -17.9%. Work on `Cc1ccc(NC(=O)CS(=O)CC(=O)N(c2ccccc2)C(C)C(=O)NC2CCCC2)cc1` (stereo unspecified) yielded an activation of 0.43%. With `COCCCNC(=O)Cn1cc(C(=O)C2CC2)c2ccccc21` the activation was 72.8% (active). `O=C(Nc1nc2cc3c(cc2s1)OCCO3)c1cccc(S(=O)(=O)N2CCOCC2)c1` showed an activation of 0.12%. For `Cc1cc(C)c2c(c1)cc(C)c1nnc(SCC(=O)Nc3cc(C)on3)n12`, the activation was -30.3%. `CCCCn1c(SCC(=O)N2CCC(C(=O)OCC)CC2)nc2cc(S(N)(=O)=O)ccc21` gave an activation of -6.49%. With `c1ccc(-c2oc3ncnc(N4CCOCC4)c3c2-c2ccccc2)cc1` the activation was -12.4%. `COc1ccc(C(=O)CSc2nccc(=O)[nH]2)cc1` gave an activation of -9.63%. With `CCc1cc(=O)oc2cc(C)cc(OC(C)C(=O)O)c12` (stereo unspecified) the activation was 12.8%.
